# Data as given in PubChem BioAssay (NCATS).
# Values joined by “and” are separate entries in the source; they are usually repeats but may differ in a detail not shown here. Equal entries are not always repeated. Records with an inconclusive call do not appear. Where a structure was tested more than once in an assay, its records may differ in their call. Active and inactive are the calls of the source. Unless noted, the call rests on the fitted dose curve; in most records, active means well fitted curve in the direction sought with a large enough effect; inconclusive means small, poorly fitted or top-dose-only effect, or another doubt; inactive means no such curve, though single readings can be large; an effect the other way counts as inactive or inconclusive.
# Key:
# [1] = Cell Viability - BJ (AID 421; calls by dose curve;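 further: potency means the concentration at half of the fitted maximal effect; cells exposed to compound for 40 hours at 37 °C before readout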); details: BJ fibroblast viability, qHTS
# Outline: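 Quantitative HTS: ATP depletion in BJ cells after 40 hr compound exposure in complete culture medium, detected with CellTiter-Glo; AC50 from standard Hill fits.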
# [2] = Cell Viability - MRC5 (AID 434; calls by dose curve;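 further: potency means the concentration at half of the fitted maximal effect; cells exposed to compound for 40 hours at 37 °C; potency reflects cytotoxicity seen as loss of intracellular ATP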); details: MRC5 lung fibroblast viability, qHTS
# Outline: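 ATP luminescence read-out (CellTiter-Glo, 20 min RT) after 40 hr, 37 °C compound exposure of 1500 MRC5 cells/well. Data normalized to DMSO (basal) and 100 uM tamoxifen (100% inhibition); AC50 from standard Hill equation.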
# [3] = Cell Viability - SK-N-SH (AID 435; calls by dose curve; further: potency means the concentration at half of the fitted maximal effect); details: SK-N-SH neuroblastoma cell viability qHTS
# Outline: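 qHTS cytotoxicity: CellTiter-Glo ATP luminescence after 40 h compound exposure of human neuroblastoma SK-N-SH cells at 37 °C. AC50 derived by Hill-equation fitting, with DMSO as basal and 100 uM tamoxifen as full inhibition.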
# [4] = Cell Viability - N2a (AID 540); details: N2a mouse neuroblastoma cell viability; activity change, negative = cytotoxicity: at 92.2 µM (top of the series); further: nearly all actives have a fitted effect of over 45% in size; further: potency means the concentration at half of the fitted maximal effect;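 on activity change, negative = cytotoxicity: plate controls were DMSO alone for no effect and tamoxifen control for full effect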
# Outline: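 CellTiter-Glo ATP luminescence, read 20 min after reagent at room temperature, reported viability following 40 h compound treatment at 37 °C. N2a mouse neuroblastoma cells seeded 1500/well; Hill equation gave AC50.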
# [5] = Cell Viability - SH-SY5Y (AID 544); details: SH-SY5Y neuroblastoma cell viability; viability change, negative = cytotoxic: at 92.2 µM (top of the series);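 further: cells exposed to compound for 40 hours; nearly all actives have a fitted effect of over 55% in size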; further: potency means the concentration at half of the fitted maximal effect
# Outline: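 Cytotoxicity measured via ATP-dependent luciferase luminescence (CellTiter-Glo) following 40 h, 37 °C exposure of 1500 SH-SY5Y cells per well. Concentration-response data were fitted with the standard Hill equation to give AC50.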
# [6] = Cell Viability - Renal Proximal Tubule (AID 545); details: renal proximal tubule cells viability, primary cells of rat origin; activity change, negative = cytotoxicity: at 91.7 µM (top of the series);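 further: cells exposed to compound for 40 hours; nearly all actives have a fitted effect of over 40% in size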; further: potency means the concentration at half of the fitted maximal effect
# Outline: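 Viability taken as intracellular ATP (CellTiter-Glo luminescence) after 40 hr, 37 °C compound treatment of primary proximal tubule cells from rat kidney, 1000 cells/well; Hill-equation fits of qHTS concentration-response data gave AC50.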
# [7] = Cellular Toxicity (caspase-3) HepG2 (AID 654); details: HepG2 caspase-3 activation, luminescence; series mostly up to 92.2 µM; further: potency means the concentration at half of the fitted maximal effect;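 on caspase-3 activation: cells exposed to compound for 16 hours before reading; 0% = DMSO alone and 100% = caspase signal from 100 µM tamoxifen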
# Outline: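 Caspase 3/7 activation is measured as a luminescence increase (aminoluciferin substrate) after 16 h compound exposure of human hepatocarcinoma HepG2 cells. AC50 values are Hill fits, scaled between DMSO baseline and 100 uM tamoxifen stimulation.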
# [8] = Cellular Toxicity (caspase-3) HUV-EC-C (AID 656); details: HUV-EC-C cells, caspase-3 activation (apoptosis); series mostly up to 92.2 µM
# Outline: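 Luminescent Caspase-Glo 3/7 readout after 16 h, 37 °C compound exposure of HUV-EC-C endothelial cells, 1000 per well, complete medium. AC50 derived by Hill fitting, with DMSO as baseline and 100 uM tamoxifen as full activation.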
# [9] = Cellular Toxicity (caspase-3) Mesangial (AID 660); details: mesangial cells, normalized: DMSO 0%, 100 µM tamoxifen 100%; at 91.7 µM (top of the series);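 further: combined caspase 3 and 7 activity read by Caspase-Glo luminescence; cells exposed to compound for 16 h before the caspase read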
# Outline: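 Caspase 3/7 activation measured by Caspase-Glo 3/7 luminescence (20 min, room temperature) following 16 h exposure of mesangial cells (1000/well); AC50 from Hill-equation fit, normalized to DMSO and 100 uM tamoxifen.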
# [10] = Cellular Toxicity (caspase-3) N2a (AID 665); details: N2a cells, luminescence; Potency: caspase-3 activation; series mostly up to 92.2 µM;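 further: compound exposure lasted 16 h at 37 °C before readout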
# Outline: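 Caspase-3/7 activation measured as luminescence from Caspase-Glo reagent (1 h, room temperature) after 16 h compound exposure of mouse N2a cells. AC50 values from Hill-equation concentration-response, scaled between DMSO and 10 uM staurosporine.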
# [11] = Cellular Toxicity (caspase-3) NIH 3T3 (AID 666); details: NIH 3T3 caspase-3 activation, apoptosis/toxicity; series mostly up to 92.2 µM;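 further: caspase signal read after 16 h compound exposure; 0% = DMSO basal and 100% = 100 µM tamoxifen stimulation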
# Outline: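 Caspase-Glo 3/7 luminescence reported caspase activation in 1000 NIH 3T3 cells/well after 16 h compound exposure at 37 C. DMSO set basal and 100 uM tamoxifen set 100% stimulation; concentration-response modeled with the Hill equation for AC50.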
# [12] = Cellular Toxicity (caspase-3) Renal Proximal Tubule (AID 667); details: renal proximal tubule cells, primary cells freshly taken from rat, solvent-only wells 0%, staurosporine 100%; series mostly up to 91.7 µM;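 further: cells exposed to compound for 16 hours at 37 °C before detection; 0% = DMSO basal and 100% = 10 µM staurosporine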
# Outline: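 Caspase 3/7 activation measured by luminescent aminoluciferin release in primary rat proximal tubule cells after 16 hr compound exposure at 37 °C. AC50 from Hill-fitted concentration-response, scaled between DMSO and 10 uM staurosporine.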
# [13] = Cell Viability - LYMP1-003 - Assay at 24 hr (AID 963); details: LYMP1-003 lymphoblastoid cell viability; series mostly up to 92.2 µM; further: potency means the concentration at half of the fitted maximal effect;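 on viability change, negative = cytotoxic: plate controls were DMSO only for no effect and tetraoctylammonium bromide positive control for full effect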
# Outline: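 Concentration-response qHTS: ATP loss measured by CellTiter-Glo luminescence after 24 h compound exposure at 37 C. Cells were LYMP1-003 human lymphoblastoid, 2500 per well. AC50 derived via standard Hill equation modeling.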
# [14] = biological target: Peroxisome proliferator-activated receptor alpha (Homo sapiens) (UniProt Q07869); assay: qHTS assay for small molecule agonists of the peroxisome proliferator-activated receptor alpha (PPARalpha) signaling pathway (AID 651778); details: PathHunter PPARalpha complementation, chemiluminescence, 6 h; max response: stronger effect = higher value; further: % of control where 0% means no effect
# Peroxisome proliferator-activated receptor alpha (Homo sapiens), sequence (Q07869 whole entry, looked up, the tested form may be a part): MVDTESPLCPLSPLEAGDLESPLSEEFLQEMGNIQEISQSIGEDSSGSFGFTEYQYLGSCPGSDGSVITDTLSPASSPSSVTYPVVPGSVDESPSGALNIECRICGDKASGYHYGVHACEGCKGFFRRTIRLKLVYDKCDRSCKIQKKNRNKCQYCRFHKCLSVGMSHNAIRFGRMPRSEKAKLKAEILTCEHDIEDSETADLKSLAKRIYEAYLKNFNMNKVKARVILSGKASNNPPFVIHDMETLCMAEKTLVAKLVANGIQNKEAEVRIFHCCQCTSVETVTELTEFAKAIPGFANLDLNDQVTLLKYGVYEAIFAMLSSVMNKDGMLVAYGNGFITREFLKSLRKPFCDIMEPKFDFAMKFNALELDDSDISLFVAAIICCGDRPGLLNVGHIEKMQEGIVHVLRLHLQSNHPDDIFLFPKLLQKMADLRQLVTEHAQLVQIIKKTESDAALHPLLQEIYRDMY
# Outline: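 Enzyme-fragment complementation assay in which ligand-bound PPARalpha translocates and forms an active enzyme that generates chemiluminescence. Cells were plated overnight, exposed to compound for 6 hr at 37 C, and then given detection reagent for 60 min at room temperature.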
# [15] = qHTS assay for cell viability of HEK293 cells (AID 743288); details: ATP luminescence (CellTiter-Glo), 18 h; max response: stronger effect = lower value; further: nearly all actives have a fitted effect of over 50% in size; further: potency means the concentration at half of the fitted maximal effect; on max response: on the % scale 0 is the no-effect control and ±100 the full control effect
# Outline: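 Readout is luciferase-coupled ATP content (CellTiter-Glo luminescence, 30 min room temperature) as a measure of metabolically competent cells. Parental HEK293 cells were plated 5 h or more before compound addition, then treated 18 h at 37 C.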
# [16] = qHTS assay for cell viability of the p53RE-bla HCT-116 cell line (AID 743292); details: p53RE-bla HCT-116 viability, ATP luminescence, 16 h; series mostly up to 95 µM; further: nearly all actives have a fitted effect of over 55% in size; further: potency means the concentration at half of the fitted maximal effect; on activity change, negative = cytotoxicity: on the % scale 0 is the no-effect control and ±100 the full control effect
# Outline: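 HCT-116 p53RE-bla cells seeded 4,000/well; 5 h at 37 C; compound (DMSO) added; 16 h at 37 C; CellTiter-Glo added, 30 min RT; luminescence read.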
# [17] = NFAT Signaling Pathway (AID 444; active means well fitted curve in either direction with a large enough effect, not every such curve was filed as active;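 further: carbachol stimulus at about its EC50 of 1 µM final; on the % scale 0 is the no-effect control and ±100 the full control effect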); details: Jurkat NFAT-bla M1, carbachol, beta-lactamase ratio, 5 h; at 17.2 µM (top of the series) unless noted
# Outline: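 Jurkat cells with NFAT-driven β-lactamase reporter and co-expressed M1 receptor, stimulated with carbachol (final 1 uM, ~EC50), compound titration, 5 h at 37 °C. CCF4 loaded 1 h at RT; 460/530 nm ratio gave %activity and AC50.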
# [18] = Stat Signaling Pathway (AID 446; active means well fitted curve in either direction with a large enough effect, not every such curve was filed as active;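 further: ME-180 cervical cancer cells given 40 pM IL-6 alongside compound; SIE-controlled beta-lactamase reporter measured as 460/530 nm FRET emission ratio; on the % scale 0 is the no-effect control and ±100 the full control effect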); details: ME-180 (cervical carcinoma) SIE beta-lactamase reporter, IL-6 stimulated, 5 h; at 17.2 µM (top of the series) unless noted
# Outline: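 Overnight-plated ME-180 cells bearing a STAT Inducible Element beta-lactamase reporter; 5 h co-exposure to compound and 40 pM IL-6; values normalized to 300 pM IL-6 and 125 nM JAK inhibitor controls.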
# [19] = biological target: Glucocorticoid receptor (Homo sapiens) (UniProt P04150); assay: GR-GFP Redistribution (AID 450;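 active means compounds whose dose series gives a full or clear partial fitted curve of increased nuclear translocation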; further: potency means the concentration at half of the fitted maximal effect); details: U2OS GR-GFP nuclear translocation, laser cytometry, 2 h; series mostly up to 20.6 µM
# Glucocorticoid receptor (Homo sapiens), sequence (P04150 whole entry, looked up): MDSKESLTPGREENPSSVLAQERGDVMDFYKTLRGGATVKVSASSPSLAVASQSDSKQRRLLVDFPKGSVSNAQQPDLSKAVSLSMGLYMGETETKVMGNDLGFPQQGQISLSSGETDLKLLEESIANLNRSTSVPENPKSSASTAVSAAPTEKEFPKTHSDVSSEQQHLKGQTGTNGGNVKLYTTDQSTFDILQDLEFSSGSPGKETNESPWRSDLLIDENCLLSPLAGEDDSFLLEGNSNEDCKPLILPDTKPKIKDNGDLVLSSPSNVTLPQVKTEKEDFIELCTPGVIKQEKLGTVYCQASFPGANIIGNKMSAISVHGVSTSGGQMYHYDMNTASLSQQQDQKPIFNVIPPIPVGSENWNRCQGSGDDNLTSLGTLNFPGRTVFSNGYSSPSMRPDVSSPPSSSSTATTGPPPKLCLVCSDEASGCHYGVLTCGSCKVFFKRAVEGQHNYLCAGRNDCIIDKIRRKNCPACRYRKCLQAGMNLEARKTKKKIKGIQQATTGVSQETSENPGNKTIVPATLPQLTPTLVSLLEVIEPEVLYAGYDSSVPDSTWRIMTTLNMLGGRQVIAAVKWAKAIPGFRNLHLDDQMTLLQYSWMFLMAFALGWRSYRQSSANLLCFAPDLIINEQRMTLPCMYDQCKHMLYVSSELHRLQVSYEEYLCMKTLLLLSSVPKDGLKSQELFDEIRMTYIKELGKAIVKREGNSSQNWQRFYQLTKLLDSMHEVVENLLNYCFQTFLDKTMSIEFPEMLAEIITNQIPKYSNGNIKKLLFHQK
# [20] = biological target: Cytochrome P450 3A4 (Homo sapiens) (UniProt P08684); assay: qHTS Assay for Activators of Cytochrome P450 3A4 (AID 885); details: recombinant CYP3A4, Luciferin-PPXE luminescence, 60 min; series mostly up to 57.1 µM; further: nearly all actives have a fitted effect of over 65% in size
# Cytochrome P450 3A4 (Homo sapiens), sequence (P08684 whole entry, looked up): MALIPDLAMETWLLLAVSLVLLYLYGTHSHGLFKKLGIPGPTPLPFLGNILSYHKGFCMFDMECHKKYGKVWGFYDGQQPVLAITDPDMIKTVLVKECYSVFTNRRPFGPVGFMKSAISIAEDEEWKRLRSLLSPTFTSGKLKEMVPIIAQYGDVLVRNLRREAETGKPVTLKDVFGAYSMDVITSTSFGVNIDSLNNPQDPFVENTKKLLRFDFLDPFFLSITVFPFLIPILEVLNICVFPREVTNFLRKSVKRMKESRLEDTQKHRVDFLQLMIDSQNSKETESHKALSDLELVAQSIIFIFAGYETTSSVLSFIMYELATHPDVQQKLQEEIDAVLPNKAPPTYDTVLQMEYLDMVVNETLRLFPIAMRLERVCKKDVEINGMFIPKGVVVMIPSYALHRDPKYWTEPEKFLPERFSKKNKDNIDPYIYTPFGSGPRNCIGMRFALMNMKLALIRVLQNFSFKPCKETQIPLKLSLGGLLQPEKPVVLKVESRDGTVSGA
# Outline: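 Using 20nM recombinant human CYP3A4 in potassium phosphate (200mM), substrate Luciferin-PPXE at 25uM, luminescent luciferin detection followed a 60-min RT NADPH reaction; data scaled to 57 uM ketoconazole.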
smiles,measurement,setting,value
c1ccc2c(c1)-c1cccc3c1c-2cc1ccccc13,Potency,[1],> 92 µM (inactive)
same,Potency,[2],> 92 µM (inactive)
same,Potency,[3],> 92 µM (inactive)
same,Potency,[4],inactive
same,Potency,[5],inactive
same,Potency,[6],inactive
same,Potency,[7],inactive
same,Potency,[8],inactive
same,caspase-3 activation,[9],-0.695% (inactive)
same,Potency,[10],inactive
same,Potency,[11],inactive
same,outcome,[12],inactive
same,Potency,[13],inactive
same,max response,[14],-0.066% (inactive) and -2.89% (inactive)
same,max response,[15],-13.5% (inactive) and -14.9% (inactive)
same,Potency,[16],inactive
N#Cc1nc(-c2cccs2)oc1NCc1ccccc1,"activity change, negative = inhibition",[17],-20.6% (inactive)
same,"activity, negative = inhibition",[18],-1.04% (inactive)
same,Potency,[19],> 20.6 µM (inactive)
COc1ccccc1Nc1ncc(-c2cccs2)s1,"activity change, negative = inhibition",[17],11.7% (inactive)
same,"activity, negative = inhibition",[18],-4.45% (inactive)
same,Potency,[19],> 20.6 µM (inactive)
Cc1ccc(Cn2ncc3c(N4CCN(c5ccc(C)cc5)CC4)ncnc32)cc1,"activity change, negative = inhibition",[17],-24.6% (inactive)
same,"activity, negative = inhibition",[18],-13.5% (inactive)
same,Potency,[19],> 20.6 µM (inactive)
C=CC(=O)OCCOCCOC(=O)C=C,Potency,[1],35.8 µM (active)
same,Potency,[3],22.7 µM (active)
same,"activity change, negative = cytotoxicity",[4],-114% (active)
same,Potency,[5],6.31 µM (active)
same,Potency,[6],20 µM (active)
same,Potency,[7],inactive
same,Potency,[8],inactive
same,caspase-3 activation,[9],0.177% (inactive)
same,Potency,[10],inactive
same,Potency,[11],inactive
same,outcome,[12],inactive
same,Potency,[13],31.6 µM (active)
same,max response,[14],-4.05% (inactive)
same,Potency,[16],inactive
CO[C@H]1/C=C/O[C@@]2(C)Oc3c(C)c(O)c4c(O)c(c5c(c4c3C2=O)NC2(CCN(CC(C)C)CC2)N=5)=NC(=O)/C(C)=C\C=C\[C@H](C)[C@H](O)[C@@H](C)[C@@H](O)[C@@H](C)[C@H](OC(C)=O)[C@@H]1C,Potency,[1],> 92 µM (inactive)
same,Potency,[2],> 92 µM (inactive)
same,Potency,[3],> 92 µM (inactive)
same,Potency,[4],inactive
same,Potency,[7],inactive
same,Potency,[8],inactive
same,caspase-3 activation,[9],0.833% (inactive)
same,Potency,[10],inactive
same,Potency,[11],inactive
same,outcome,[12],inactive
same,Potency,[20],inactive
same,Potency,[13],inactive
same,max response,[14],-2.63% (inactive)
same,max response,[15],-15.3% (inactive)
same,Potency,[16],inactive
CC/C(=C(\c1ccccc1)c1ccc(OCCN(C)C)cc1)c1ccc(O)cc1,Potency,[1],45.1 µM (active)
same,Potency,[2],43.3 µM (active)
same,Potency,[3],34.3 µM (active)
same,Potency,[4],31.6 µM (active)
same,Potency,[5],31.6 µM (active)
same,"activity change, negative = cytotoxicity",[6],-109% (active)
same,Potency,[7],50.1 µM (active)
same,caspase-3 activation,[9],-2.42% (inactive)
same,Potency,[10],inactive
same,Potency,[11],inactive
same,outcome,[12],inactive
same,max response,[14],-3.76% (inactive)
same,Potency,[16],70.8 µM (active)
ClC1=C(Cl)C(Cl)(Cl)C(Cl)=C1Cl,Potency,[1],> 92 µM (inactive)
same,Potency,[2],> 92 µM (inactive)
same,Potency,[3],> 92 µM (inactive)
same,Potency,[5],inactive
same,Potency,[6],inactive
same,Potency,[7],10 µM (active)
same,Potency,[8],inactive
same,caspase-3 activation,[9],0.653% (inactive)
same,Potency,[10],inactive
same,Potency,[11],inactive
same,outcome,[12],inactive
same,Potency,[13],inactive
same,max response,[14],-0.568% (inactive) and 0.283% (inactive)
same,Potency,[15],11.2 µM (active)
same,max response,[15],-13.8% (inactive)
same,Potency,[16],25.1 µM (active) and inactive
Cc1cc(Nc2ccc(O)cc2)ccc1N,Potency,[2],> 92 µM (inactive)
same,Potency,[3],87 µM (active)
same,"activity change, negative = cytotoxicity",[4],-119% (active)
same,Potency,[5],6.31 µM (active)
same,Potency,[6],inactive
same,Potency,[7],inactive
same,Potency,[8],inactive
same,caspase-3 activation,[9],23.2% (inactive)
same,Potency,[10],inactive
same,outcome,[12],inactive
same,Potency,[20],inactive
same,Potency,[13],inactive
same,max response,[14],-7.64% (inactive)
same,max response,[15],-27% (inactive)
same,Potency,[16],inactive
CNc1ccc(O)cc1,Potency,[3],23.5 µM (active)
same,Potency,[4],31.6 µM (active)
same,Potency,[5],2 µM (active)
same,Potency,[7],inactive
same,Potency,[8],inactive
same,caspase-3 activation,[9],-3.33% (inactive)
same,Potency,[10],inactive
same,outcome,[12],inactive
same,Potency,[20],inactive
same,Potency,[13],25.1 µM (active)
same,max response,[14],-6.09% (inactive)
same,Potency,[15],35.5 µM (active)
same,Potency,[16],70.8 µM (active)
CCOc1ccc(-c2nnc3sc(COc4ccccc4)nn23)cc1,"activity change, negative = inhibition",[17],4.76% (inactive)
same,"activity, negative = inhibition",[18],4.42% (inactive)
same,Potency,[19],> 20.6 µM (inactive)
Cc1cc(C)c(C#N)c(SCC(=O)N2CCN(Cc3ccccc3)CC2)n1,"activity change, negative = inhibition",[17],-24.4% (inactive)
same,"activity, negative = inhibition",[18],11.8% (inactive)
same,Potency,[19],> 20.6 µM (inactive)
Cn1c(=O)c2c(nc(Oc3ccc4c(c3)OCO4)n2Cc2ccc(Br)cc2)n(C)c1=O,"activity change, negative = inhibition",[17],-5.35% (inactive)
same,"activity, negative = inhibition",[18],-4.55% (inactive)
same,Potency,[19],> 20.6 µM (inactive)
